These results are taken from PubChem BioAssay AID1259415 (National Center for Advancing Translational Sciences (NCATS), 2018).

Structures are written as SMILES. About 18,000 (4.4%) of roughly 410,000 compounds were called active. Roughly 7% stayed inconclusive and do not appear here. Cut-off read from the data, not from the text of the source: active = activity change below about -60%; inconclusive = no clear call, values can overlap the other calls; inactive = above about -39%. The sample as a whole holds a higher share of actives than the screen did.
% is set by controls: 0 for no effect and ±100 for the full control effect.

The experiment is described as follows: qHTS Assay for inhibitors of the human cytomegalovirus (HCMV). To be noted: HFF cells, HCMV-luciferase reporter, 72 h; at 57.5 µM; stronger effect = lower value. Put shortly: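 HFF cells seeded 16 h at 37C, treated with compounds, infected with luciferase-reporter HCMV at MOI 1 PFU/cell; luciferase read at 72 h post infection, normalized to buffer-only and Salinomycin controls.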
`N#Cc1ccccc1Sc1ccccc1C(=O)OCC(=O)NC1CCCCC1`: the activity change, negative = inhibition was -31.3% (inactive).

As for `Cc1cc(-c2ccc(S(=O)(=O)N3CCc4ccccc4C3)s2)on1`, the activity change, negative = inhibition was -77.4% (active).

Consider `COc1ccc2c(c1)C=C(C(=O)NCc1cc(Br)ccc1OC)CO2`, for which the activity change, negative = inhibition is -22.6% (inactive).

Take `O=C(COc1ccc(NC(=O)c2ccccc2[N+](=O)[O-])cc1)c1ccc(F)cc1`: the activity change, negative = inhibition was -16.6% (inactive).

As to `COc1ccc(C(C[N+](=O)[O-])n2nc(C)cc2C)cc1` (configuration not stated), the activity change, negative = inhibition is -11% (inactive).

With `CCc1ccc(CNC(=O)c2cc3cc4ccc(OC)cc4nc3o2)cc1`, the activity change, negative = inhibition was -26.2% (inactive).

Take `Cc1ccc(CNC(=O)CCNS(=O)(=O)c2ccc3c(c2)oc(=O)n3C)cc1`: the activity change, negative = inhibition was -1.91% (inactive).

For `O=C(NC1CCCC1)c1csc(C(O)c2cccc(Cl)c2)n1` (configuration not stated), the activity change, negative = inhibition was -12.9% (inactive).

Regarding `Cc1cccc(CN2CCN(C3CN(Cc4cn(Cc5ccccc5F)nn4)S(=O)(=O)C3)CC2)c1` (configuration not stated), the activity change, negative = inhibition is -0.715% (inactive).

In the case of `Cc1ccc(Nc2c(-c3ccc(N(C)C)cc3)nc3nc[nH]n23)cc1`, the activity change, negative = inhibition was -7.65% (inactive).

In the case of `CCN1CCN(c2ccc([N+](=O)[O-])cc2C#N)CC1`, the activity change, negative = inhibition was -36.6% (inactive).

For `c1ccc(-c2nc(NCc3ccco3)c3ccccc3n2)cc1`, the activity change, negative = inhibition was -68% (active).

Take `CCC(C)Cn1c(O)cc2nn(-c3nc4ccccc4s3)c(=O)c-2c1C` (configuration not stated): the activity change, negative = inhibition is -80.3% (active).

Consider `Cc1cccc(NC(=O)c2nnn(CC(=O)Nc3ccc(C(C)C)cc3)c2N)c1C`, for which the activity change, negative = inhibition was 3.95% (inactive).

In the case of `O=C1CCCC2=C1C(c1cccs1)CC(=O)N2c1ccc(F)cc1` (configuration not stated), the activity change, negative = inhibition is 18.4% (inactive).

For `Cc1ccnc(NC(c2ccc(C(F)(F)F)cc2)c2ccc3cccnc3c2O)c1` (configuration not stated), the activity change, negative = inhibition was -97.9% (active).

On to `CCC(=O)N1c2ccccc2CC1C(=O)N1CCN(c2ccccc2)CC1` (configuration not stated), for which the activity change, negative = inhibition was 2.26% (inactive).

For `c1nnc2c3c4c(sc3ncn12)CCC4`, the activity change, negative = inhibition was -65.9% (active).

`Cc1cc(Cl)ccc1NC(=O)Cc1ccc(NC(=O)N2CCCCc3ccccc32)cc1`: the activity change, negative = inhibition was 25.1% (inactive).

For the compound `CC(C)(CNC(=O)c1ccc(Cl)c(S(=O)(=O)N2CCc3ccccc3C2)c1)N1CCOCC1`, the activity change, negative = inhibition is -77.7% (active).

`C/C(Cc1ccccc1)=N\NC(=O)CNC(=O)c1ccccc1Cl`: the activity change, negative = inhibition was 22.5% (inactive).

Take `COc1ccc(N(C(=O)c2snc(C(N)=O)c2N)C(C(=O)NC2CCCC2)c2ccco2)cc1OC` (configuration not stated): the activity change, negative = inhibition is -8.05% (inactive).

Take `Cc1ccc(Oc2c(C(F)(F)F)oc3c(CN4CCCCC4)c(O)ccc3c2=O)cc1`: the activity change, negative = inhibition was 13.5% (inactive).

For `O=C(COc1ccc2ccc(=O)oc2c1)NCC(O)c1ccccc1` (configuration not stated), the activity change, negative = inhibition is -6.86% (inactive).

Turning to `CCc1ccc(NC(=O)Cn2c(=O)n(CCC(=O)NCc3ccc4c(c3)OCO4)c(=O)c3ccccc32)cc1`, the activity change, negative = inhibition is 7.9% (inactive).

Regarding `O=C(NCCc1ccccc1)c1cnc2sc(N3CCCC3)nn2c1=O`, the activity change, negative = inhibition was -22.6% (inactive).

In the case of `Cc1ccc(S(=O)(=O)c2nc(-c3ccco3)oc2SCC(=O)Nc2ccc(F)cc2)cc1`, the activity change, negative = inhibition was 1.94% (inactive).

For the compound `CCOC(=O)C1=C(C)NC(C)=C(C(=O)OCC)C1C1=COCCO1`, the activity change, negative = inhibition was 42.6% (inactive).

As to `CCOC(=O)c1cc2c(=O)n3ccccc3nc2n(CCCOC)c1=NC(=O)C(C)Oc1ccccc1` (configuration not stated), the activity change, negative = inhibition was -1.73% (inactive).

Take `COCCn1c(C)cc(C2=NNC(=Nc3ccc(F)cc3)SC2)c1C`: the activity change, negative = inhibition was -107% (active).

For `COCC(C)N=CC1=C(O)CC(C)(C)CC1=O` (configuration not stated), the activity change, negative = inhibition is 36.9% (inactive).

Regarding `C/C(=N\NC(=O)c1cccnc1)c1ccc(-n2ccnc2)cc1`, the activity change, negative = inhibition was -16.6% (inactive).

Take `COc1ccccc1C(=O)N1O[C@]23C=C[C@]14C[C@@H](O)CC[C@]4(C)C2CC[C@]1(C)[C@@H]([C@H](C)/C=C/[C@H](C)C(C)C)CC[C@H]13` (some centres not stated): the activity change, negative = inhibition was 27.5% (inactive).

As for `CCOC(=O)c1c(C)n(S(=O)(=O)c2ccc(C)cc2C)c2ccc(NS(=O)(=O)c3ccc(C)cc3C)cc12`, the activity change, negative = inhibition is 37% (inactive).

Consider `COc1ccc(NC(=O)COCc2cc(-c3ccco3)on2)cc1`, for which the activity change, negative = inhibition was 10.4% (inactive).

Take `Cc1ccc([C@H]2C[C@H](O)[C@@H](n3cc(COC(=O)c4ccccc4)nn3)CN2C(=O)C2CCCCC2)cc1`: the activity change, negative = inhibition is 1.46% (inactive).

On to `CCN(CC)c1ccc(C2C(C(N)=O)=C(C)Nc3nc(SCc4ccccc4)nn32)cc1` (configuration not stated), for which the activity change, negative = inhibition was -90.4% (active).

In the case of `COc1ccc(-n2c(SC)nc3sc4c(c3c2=O)CCN(C(C)=O)C4)cc1`, the activity change, negative = inhibition was 24.9% (inactive).

For the compound `CCCCn1c(CNC(=O)C23CC4CC(CC(C4)C2)C3)nnc1SCC(=O)Nc1ccc(C)cc1`, the activity change, negative = inhibition is 13.3% (inactive).

Consider `Cn1cnnc1Sc1ccc(CN2CCN(C3CCCC3)C(CCO)C2)o1` (configuration not stated), for which the activity change, negative = inhibition is -68.7% (active).

For the compound `COc1ccc(-c2noc(CCC(=O)N3CCN(c4cccc(C)c4)CC3)n2)cc1`, the activity change, negative = inhibition was 1.95% (inactive).

Consider `Cc1ccc2[nH]c(=O)c(CN3CCCCC3)c(-c3ccccc3)c2c1`, for which the activity change, negative = inhibition was 11.7% (inactive).

With `CC(C)NS(=O)(=O)c1ccc(OCC(=O)Nc2ccc3c(c2)OCCO3)cc1`, the activity change, negative = inhibition was -82.2% (active).

As to `COc1cc(OC)cc(-c2cc3ccc(F)cc3cn2)c1`, the activity change, negative = inhibition is 59.6% (inactive).

Turning to `CCC1=Nc2cc(C(=O)NCCCOC(C)C)ccc2Sc2ccc(C)cc21`, the activity change, negative = inhibition was -62.8% (active).

Regarding `CC(C)c1ccc(NC(=O)CN(C)S(=O)(=O)c2ccc3c(c2)c(=O)n(C)c(=O)n3C)cc1`, the activity change, negative = inhibition was -106% (active).

Consider `C=CCNC(=O)COc1coc(CN2CCN(Cc3ccccc3)CC2)cc1=O`, for which the activity change, negative = inhibition is -9% (inactive).

On to `CCOc1ccc(S(=O)(=O)Nc2ccncc2)c(C)c1C`, for which the activity change, negative = inhibition is -26.1% (inactive).

As to `O=C(NC(=S)N1CCN(Cc2ccccc2)CC1)c1ccccc1`, the activity change, negative = inhibition is -3.08% (inactive).

With `O=C1CSC(=O)N1CCOCCN1C(=O)CSC1=O`, the activity change, negative = inhibition is 11.3% (inactive).

Take `COc1cccc(-c2nnc3n(CCc4ccccc4)c(=O)c4ccccc4n23)c1O`: the activity change, negative = inhibition was 2.64% (inactive).

Regarding `COc1ccccc1CNC(=O)c1ccccc1NC(=O)c1nsc2ccccc12`, the activity change, negative = inhibition was 12.6% (inactive).

For `CN(CC(=O)Nc1ccccc1C(F)(F)F)C(=O)Cc1ccccc1F`, the activity change, negative = inhibition is -12.2% (inactive).

`O=C(OCCOc1ccccc1F)c1cc(S(=O)(=O)N2CCOCC2)ccc1F`: the activity change, negative = inhibition was -18% (inactive).

Regarding `CCc1nc2nc(C)cc(Nc3ccc(F)c(Cl)c3)n2n1`, the activity change, negative = inhibition was -29.5% (inactive).

As for `COC(=O)N(NC(=O)C(O)(C(C)C)C(C)C)c1ccccc1`, the activity change, negative = inhibition is 2.98% (inactive).

Turning to `O=C(c1n[nH]c2c1CCC2)N1CCCC(Nc2cccc(F)c2)C1` (configuration not stated), the activity change, negative = inhibition is 9.79% (inactive).

As to `Cc1ccc(-c2nnn(CC(=O)N(Cc3ccco3)C(C(=O)NC(C)(C)C)c3ccncc3)n2)o1` (configuration not stated), the activity change, negative = inhibition is 9.51% (inactive).

With `Cc1ccc(Oc2cc(NC(=O)CCCn3nc(C)c([N+](=O)[O-])c3C)cc([N+](=O)[O-])c2)cc1`, the activity change, negative = inhibition is 3.84% (inactive).

For `COc1ccc(CNC(=O)CNC(=O)c2sc3ccccc3c2Cl)cc1OC`, the activity change, negative = inhibition is -67.8% (active).

Regarding `O=C(c1ccc(Cl)cc1)n1nc(-c2cccnc2)nc1NCc1ccc(F)cc1`, the activity change, negative = inhibition is 4.96% (inactive).

For the compound `CCCCOc1ccc(Cl)cc1CSc1nncn1N`, the activity change, negative = inhibition was -20.2% (inactive).

On to `O=[N+]([O-])c1ccccc1S(=O)(=O)Nc1cccc2cccnc12`, for which the activity change, negative = inhibition was -100% (active).

With `Cc1ccc(-c2csc(NC(=O)C3=COCCO3)n2)cc1C`, the activity change, negative = inhibition was -61.5% (active).

For `Oc1ccccc1-c1nc(/C=C/c2ccc(F)cc2)no1`, the activity change, negative = inhibition is 94.7% (inactive).

For `Cc1ccn2c(Nc3ccc4c(c3)OCCO4)c(-c3ccc(C)s3)nc2c1`, the activity change, negative = inhibition is 10.7% (inactive).

On to `CCOC(=O)c1c(C)[nH]c(C)c1S(=O)(=O)N1CCC(C(=O)Nc2ccc(C)c(Cl)c2)CC1`, for which the activity change, negative = inhibition is 1.11% (inactive).

For `Cc1ccc(-n2cc3ccc([N+](=O)[O-])cc3n2)cc1`, the activity change, negative = inhibition was 46.8% (inactive).

Consider `Cc1ccc(-n2c(SCC(=O)N3CCC(C(=O)O)CC3)nc3ccccc3c2=O)cc1C`, for which the activity change, negative = inhibition is 6.85% (inactive).

Take `Cc1cc(C(=O)OCC(=O)Nc2c(F)cccc2F)c(C)n1C1CC1`: the activity change, negative = inhibition is -2.16% (inactive).

With `CCOC(=O)c1c(NC(=O)c2cc(CC)on2)sc(C(C)=O)c1C`, the activity change, negative = inhibition was 0.462% (inactive).

Take `CN(C(=O)CC(NC(=O)c1ccccc1)(c1ccccc1)c1ccccc1)c1ccccc1`: the activity change, negative = inhibition was -66.2% (active).

In the case of `NC(=S)NN=Cc1ccc(OC(=O)COc2cc(Cl)c(Cl)cc2Cl)cn1`, the activity change, negative = inhibition was -75.3% (active).

For `COC(=O)c1ccc2c(c1)N(CC(=O)Nc1ccc(C)c(C)c1)C(=O)c1ccccc1S2`, the activity change, negative = inhibition is 6.12% (inactive).

Turning to `O=S(=O)(Nc1ccc2nc(-c3cccc(Cl)c3)oc2c1)c1ccccc1`, the activity change, negative = inhibition is -36.4% (inactive).

As to `COc1ccc(CNc2nc(-c3ccc(Cl)cc3)nn2C(=O)c2ccccc2)cc1`, the activity change, negative = inhibition was 1.03% (inactive).

Consider `COc1ccccc1N1CCN(C(=O)C2CCN(S(=O)(=O)c3c(C)noc3/C=C/c3ccc(C)cc3)CC2)CC1`, for which the activity change, negative = inhibition was 1.7% (inactive).

As for `Cc1ccc(-c2cc(C(=O)Oc3ccccc3Cl)no2)cc1C`, the activity change, negative = inhibition was 81.2% (inactive).

Take `CC(=O)OC[C@@H]1CN(Cc2ccccc2)C[C@H](n2cnc3c(NCc4ccco4)ncnc32)O1`: the activity change, negative = inhibition is -0.673% (inactive).

Turning to `C=C1C(=O)[C@]23C[C@H]1CCC2[C@@]1(C)C(C[C@@H]3O)[C@](C)(C(=O)O)CC[C@@H]1O` (some centres not stated), the activity change, negative = inhibition was -81.2% (active).

For the compound `CCOc1ccccc1NC(=O)COc1ccc(S(=O)(=O)N2CCCC2)cc1`, the activity change, negative = inhibition is -21% (inactive).

With `Cc1nnc(SCC(=O)NCc2ccccc2Cl)c2nn(-c3ccccc3)c(C)c12`, the activity change, negative = inhibition is -12.6% (inactive).

As to `Cc1c(CNC(C)c2ccccc2)c(C(=O)O)c(C)n1Cc1c(F)cccc1Cl` (configuration not stated), the activity change, negative = inhibition was -11% (inactive).

`Cc1cccc(-n2c(C)cc(/C=N\NC(=O)c3cccs3)c2C)c1`: the activity change, negative = inhibition was -61.8% (active).

Turning to `CC(CC(=O)Nc1ccccc1)n1ccnc1` (configuration not stated), the activity change, negative = inhibition is 39% (inactive).

As to `Cc1cc(N2CCN(c3cccc(C(F)(F)F)c3)CC2)n2nc(-c3ccccc3)nc2n1`, the activity change, negative = inhibition is -20.6% (inactive).

`CC(=O)OC1CCC2(C)C(=CCC3C4CC(=O)N(O)C(=O)C4(C)CCC32)C1` (configuration not stated): the activity change, negative = inhibition was 17.9% (inactive).
